# Laboratory results as given in the supplement of paper PMC9023506.
# Counter-ions that a name gives are not always drawn.
# System: Danio rerio larvae (5 dpf)
# Test: startle response to 20-s acoustic pulses, difference vs DMSO (percentage points (treated minus DMSO)); higher = more of the behaviour than the DMSO vehicle control
# Conditions: 10 µM; exposure time: 3 h pre-incubation + 3 h imaging
# Experimental: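 5-dpf wild-type zebrafish larvae were imaged in 96-well plates. They were treated with 190 Tocris FDA-approved drugs at 10 µM (1 µl/ml DMSO) for 3 h before and 3 h during imaging at 28.5 °C, 48 larvae per drug. Automated image analysis gave % time moving and optomotor responses. Values are drug group mean minus DMSO vehicle mean (n=844), in percentage points, for 10 behaviours.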
row,Compound,startle response to 20-s acoustic pulses
1,OCc1cc(C(O)CNCCCCCCOCCCCc2ccccc2)ccc1O (stereo not given) [Salmeterol xinafoate],-5.23
2,Nc1nc(Cl)nc2c1ncn2[C@@H]1O[C@H](CO)[C@@H](O)[C@@H]1F [Clofarabine],5.05
3,COc1cc2nc(N3CCN(C(=O)C4COc5ccccc5O4)CC3)nc(N)c2cc1OC (stereo not given) [Doxazosin mesylate],7.2
4,CCCN(CCC)S(=O)(=O)c1ccc(C(=O)O)cc1 [Probenecid],1.66
5,CN1CC2c3ccccc3Oc3ccc(Cl)cc3C2C1 (stereo not given) [Asenapine maleate],-6.44
6,COCCc1ccc(OCC(O)CNC(C)C)cc1 (stereo not given) [Metoprolol tartrate],6.66
7,Cc1c(-c2ccc(O)cc2)n(Cc2ccc(OCCN3CCCCCC3)cc2)c2ccc(O)cc12 [Bazedoxifene acetate],-4.17
8,C#C[C@]1(O)CC[C@H]2[C@@H]3CCC4=CC(=O)CC[C@@H]4[C@H]3CC[C@@]21CC [Levonorgestrel],-4.51
9,CN(C)CC/C=C1/c2ccccc2COc2ccc(CC(=O)O)cc21 [Olopatadine hydrochloride],0.514
10,NS(=O)(=O)c1cc(C(=O)O)c(NCc2ccco2)cc1Cl [Furosemide],-4.02
11,COc1c(C)c2c(c(O)c1C/C=C(\C)CCC(=O)O)C(=O)OC2 [Mycophenolic acid],2.15
12,CO[C@H]1/C=C/O[C@@]2(C)Oc3c(C)c(O)c4c(O)c(c5c(nc6cc(C)ccn65)c4c3C2=O)NC(=O)/C(C)=C\C=C\[C@H](C)[C@H](O)[C@@H](C)[C@@H](O)[C@@H](C)[C@H](OC(C)=O)[C@@H]1C [Rifaximin],2.34
13,CN1CCN2c3ncccc3Cc3ccccc3C2C1 (stereo not given) [Mirtazapine],-5.94
14,CC(C)(C#N)c1cc(Cn2cncn2)cc(C(C)(C)C#N)c1 [Anastrozole],-0.38
15,CCCN(CCc1cccs1)[C@H]1CCc2c(O)cccc2C1 [Rotigotine hydrochloride],-4.68
16,O=c1n(CCCN2CCN(c3cccc(Cl)c3)CC2)nc2ccccn12 [Trazodone hydrochloride],2.64
17,CCCCC(=O)N(Cc1ccc(-c2ccccc2-c2nnn[nH]2)cc1)[C@H](C(=O)O)C(C)C [Valsartan],-0.147
18,CCCCCCCCc1ccc(CCC(N)(CO)CO)cc1,-1.81
19,CCCCNc1cc(C(=O)O)cc(S(N)(=O)=O)c1Oc1ccccc1 [Bumetanide],3.98
20,CCOc1nc2cccc(C(=O)O)c2n1Cc1ccc(-c2ccccc2-c2noc(=O)[nH]2)cc1 [Azilsartan],3.96

row,Compound,startle response to 20-s acoustic pulses
1,Cn1nnc2c(C(N)=O)ncn2c1=O [Temozolomide],2.71
2,CN(C)C(=N)NC(=N)N [Metformin hydrochloride],-1.12
3,CC(=O)Oc1cc2c(s1)CCN(C(C(=O)C1CC1)c1ccccc1F)C2 (stereo not given) [Prasugrel],-10.9
4,COC(=O)C1=C(C)NC(C)=C(C(=O)OC(C)C)C1c1cccc2nonc12 (stereo not given) [Isradipine],-10.3
5,CCCCCCCN(CC)CCCC(O)c1ccc(NS(C)(=O)=O)cc1 (stereo not given) [Ibutilide hemifumarate],-3.17
6,CC(C)Nc1cccnc1N1CCN(C(=O)c2cc3cc(NS(C)(=O)=O)ccc3[nH]2)CC1 [Delavirdine mesylate],-4.51
7,COCCCOc1cc(C[C@@H](C[C@H](N)[C@@H](O)C[C@H](C(=O)NCC(C)(C)C(N)=O)C(C)C)C(C)C)ccc1OC [Aliskiren hemifumarate],-0.0432
8,Cc1cn([C@H]2C=C[C@@H](CO)O2)c(=O)[nH]c1=O [Stavudine],-0.918
9,CC(C)C(=O)Nc1ccc([N+](=O)[O-])c(C(F)(F)F)c1 [Flutamide],-5.19
10,O=C1CCc2cc(OCCCCc3nnnn3C3CCCCC3)ccc2N1 [Cilostazol],2.19
11,CC(C)C(=O)OCC(=O)[C@@]12O[C@H](C3CCCCC3)O[C@@H]1C[C@H]1[C@@H]3CCC4=CC(=O)C=C[C@]4(C)[C@H]3[C@@H](O)C[C@@]12C [Ciclesonide],-4.94
12,Cc1nc(Nc2ncc(C(=O)Nc3c(C)cccc3Cl)s2)cc(N2CCN(CCO)CC2)n1 [Dasatinib],0.79
13,CC(C)CN(C[C@@H](O)[C@H](Cc1ccccc1)NC(=O)O[C@H]1CO[C@H]2OCC[C@H]21)S(=O)(=O)c1ccc(N)cc1 [Darunavir],-1.98
14,CCc1nc(N)nc(N)c1-c1ccc(Cl)cc1 [Pyrimethamine],1.7
15,CC(=O)Oc1ccccc1C(=O)O [Aspirin],-4.27
16,C[C@@H]1C[C@H]2[C@@H]3CCC4=CC(=O)C=C[C@]4(C)[C@@]3(F)[C@@H](O)C[C@]2(C)[C@@]1(O)C(=O)CO [Dexamethasone],-1.79
17,CN(C)CCc1c[nH]c2ccc(C[C@H]3COC(=O)N3)cc12 [Zolmitriptan],2.21
18,CCCC1O[C@@H]2C[C@H]3[C@@H]4CCC5=CC(=O)C=C[C@]5(C)[C@H]4[C@@H](O)C[C@]3(C)[C@]2(C(=O)CO)O1 (stereo not given in full) [Budesonide],-5.65
19,CNCc1ccc(-c2[nH]c3cc(F)cc4c3c2CCNC4=O)cc1 [Rucaparib camsylate],-4.08
20,C#CCN[C@@H]1CCc2ccccc21 [Rasagiline mesylate],2.17
